# Results reported in PubChem BioAssay.
# Molecular target: Torsin-1A (Homo sapiens) (UniProt O14656)
# Assay: small-molecule binders of mutant TOR1A in lysate, primary screen, cell lysate, small-molecule microarray, COS7 lysate, 635/667 nm fluorescence (AID 1150);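 further: score pools 667 nm emission and signal to noise measuring lysate protein binding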
# Conditions: COS7 hTOR1A mutant lysate, 635 nm fluorescence, higher = more signal
# Chain of Torsin-1A (Homo sapiens) (O14656 whole entry, looked up): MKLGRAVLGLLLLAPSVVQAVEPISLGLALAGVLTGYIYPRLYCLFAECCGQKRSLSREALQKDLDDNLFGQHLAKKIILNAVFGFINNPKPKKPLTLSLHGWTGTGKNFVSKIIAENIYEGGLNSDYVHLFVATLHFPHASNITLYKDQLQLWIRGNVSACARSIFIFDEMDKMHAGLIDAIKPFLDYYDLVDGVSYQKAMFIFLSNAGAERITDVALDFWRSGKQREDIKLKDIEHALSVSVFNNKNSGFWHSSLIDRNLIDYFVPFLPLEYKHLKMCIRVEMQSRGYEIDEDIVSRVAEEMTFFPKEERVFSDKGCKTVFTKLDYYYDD
row,Structure (SMILES),composite z-score
1,C=CC[C@H](OC(=O)Nc1ccc(SC)cc1)c1ccc(O)c2ccccc12,0.465
2,O=C1O[C@@H](c2ccccc2)[C@@H](c2ccccc2)N2[C@@H](c3ccc(OCCO)cc3)[C@]3(C(=O)Nc4ccc(C#CC5=CCCCC5)cc43)[C@@H](C(=O)NC[C@H](O)c3ccccc3)[C@H]12,1.01
3,O=C1O[C@H](c2ccccc2)[C@H](c2ccccc2)N2[C@H]1[C@@H](C(=O)O)[C@]1(C(=O)Nc3ccc(C#CCCO)cc31)[C@H]2c1ccccc1OCCO,-0.199
4,CC(C)c1ccc(NN2C(C(O)c3ccc(C#N)cc3)C=CC3C(=O)N(c4ccccc4)C(=O)C32)cc1 (stereo not given),0.579
5,C[N+](C)(C)CCCC[C@@H]1NC(=O)[C@@H]2C[C@H](C(=O)NCCCCCCN)[C@H](c3cccc(OCCO)c3)N2C1=O,1.65
6,CC(C)[Si]1(C(C)C)OCc2cc(C3CC3)nc(-c3ccc(Oc4ccccc4)cc3)c21,-1.07
7,COCCOC(=O)N1C(=O)[C@@]2(c3cc(C#CC4(O)CCCCCC4)ccc31)[C@H](c1ccc(O)cc1)N1[C@H](c3ccccc3)[C@H](c3ccccc3)OC(=O)[C@H]1[C@@H]2C(=O)N1CCN(c2ncccn2)CC1,0.813
8,COC(=O)c1c(CC[C@@H](CO)NC(=O)N[C@@H](C)Cn2cc(-c3ccccn3)nn2)oc(C(C)=O)c1C(=O)OC,0.591
9,CCOC(=O)[C@@H]1CCCCN1C(=O)C(=O)OC,-0.144
10,CN(C)c1ccc(C(O)C2C=CC3C(=O)NC(=O)C3N2Nc2ccccn2)cc1 (stereo not given),0.927
11,CC#CCO[Si](C#Cc1ccccc1)(C(C)C)C(C)C,-0.811
12,CC(=O)N1CC2(CC2)CC1c1ccccc1 (stereo not given),0.421
13,COCCOC(=O)N1C(=O)[C@@]2(c3cc(C#CCC(C(=O)OC)C(=O)OC)ccc31)[C@H](c1ccc(OCCO)cc1)N1[C@H](c3ccccc3)[C@H](c3ccccc3)OC(=O)[C@H]1[C@@H]2C(=O)N1CCc2cc(OC)c(OC)cc2C1,0.769
14,C=CCC(OC(C)=O)[C@@H]1[C@@H](N(Cc2cccc3ccccc23)C(=O)Cc2ccc(F)cc2)c2cc(OCCCO)ccc2N1C(=O)c1ccc2ccccc2c1 (stereo not given in full),-0.183
15,CN1C2C=C(CCCO)C(C3C(=O)N(C(N)=O)C(=O)C32)C1C1CC1 (stereo not given),0.143
16,CCCN1C(=O)[C@]2(Cc3ccccc31)N=C(c1ccc(OCCCO)cc1)O[C@@H]2c1ccccc1,0.423
17,NCCCCCNC(=O)[C@@H]1C[C@@H]2C(=O)N[C@@H](CCCCN)C(=O)N2[C@@H]1c1ccc(O)cc1,1.59
18,Cc1ccc(C(C)CC(O)C2C=CC3C(=O)N(c4ccccc4)C(=O)C3N2Nc2ccccc2)o1 (stereo not given),1.11

row,Structure (SMILES),composite z-score
1,CCCNC(=O)[C@@H]1c2ccccc2C(=O)N(Cc2ccc(OC(F)(F)F)cc2)[C@H]1c1ccc(CO)cc1,-0.424
2,CC(C)C(CO)N1C(=O)[C@@H]2[C@H]3C(=O)OCC=C[C@H]3OC23C=CCN(c2ccc(Cl)cc2)C(=O)[C@@H]13 (stereo not given in full),-0.377
3,CC(C)c1ccc(NN2C(C(O)c3ccc(F)cc3)C=CC3C(=O)N(c4ccccc4)C(=O)C32)cc1 (stereo not given),0.0626
4,OCCCC1=CC(c2ccc(CN3CCCC3)cc2)N(Cc2cc3c(cc2Br)OCO3)CC1 (stereo not given),0.585
5,COc1cc2c(cc1O)C(c1cccs1)N(Cc1cc3c(cc1Br)OCO3)CC2 (stereo not given),1.16
6,CCCNC(=O)[C@@]1(Sc2ccc(C)cc2)CC(=O)N(C2Cc3ccccc3C2)[C@@H]1c1ccc(CO)cc1I,0.309
7,CC(C)=C1C(=O)C(c2ccccc2)=C2CN3C(=O)N(CCc4ccccc4)C(=O)[C@]3(Cc3ccc(C(F)(F)F)cc3)[C@H]21,-0.336
8,COc1cccc(C)c1NC(=O)O[C@H]1[C@H](OC(=O)Nc2ccccc2-c2ccccc2)[C@H](OC(=O)Nc2ccccc2-c2ccccc2)[C@@H](OC)O[C@@H]1CO,0.455
9,COCCCNC(=O)[C@@]1(CCC(=O)OC(C)(C)C)N=C(c2ccc(OCCCO)cc2)O[C@H]1c1ccccc1N=[N+]=[N-],1.04
10,COc1cc2c(cc1O)C(c1ccc(CN3CCCC3)cc1)N(Cc1cc3c(cc1Br)OCO3)CC2 (stereo not given),0.513
11,CCCC[C@@H](O)C1=C(COC)C[C@H]2C(=O)N(C)C(=O)[C@H]2[C@H]1CO,0.227
12,COC(=O)C(CC#Cc1ccc2c(c1)[C@]1(C(=O)N2)[C@H](c2ccc(O)cc2)N2[C@H](c3ccccc3)[C@H](c3ccccc3)OC(=O)[C@H]2[C@@H]1C(=O)NC[C@H](O)c1ccccc1)C(=O)OC,0.276
13,COC(=O)C1=CC(CCCO)=CC(c2ccc(CN3CCCC3)cc2)N(Cc2cccc(OC(F)(F)F)c2)C=C1C(=O)OC (stereo not given),1.18
14,NC(=O)NCC#Cc1ccc2c(c1)[C@]1(C(=O)N2)[C@H](c2ccccc2OCCO)N2[C@H](c3ccccc3)[C@H](c3ccccc3)OC(=O)[C@H]2[C@@H]1C(=O)O,0.28
15,COC(=O)[C@@H]1N=C(c2ccc(OCCCO)cc2)O[C@@H]1c1ccccc1,0.695
16,C=CCC(OC(C)=O)[C@@H]1[C@@H](N(Cc2cccc3ccccc23)C(=O)Cc2ccc(OC)cc2)c2cc(OCCCO)ccc2N1C(=O)c1ccc(-c2ccccc2)cc1 (stereo not given in full),0.0437
17,CC(C)[Si]1(C(C)C)OCc2cc(-c3ccc(-c4ccc(Cl)c(Cl)c4)o3)nc(-c3ccccc3)c21,-1.15
